uPA generation: qHTS for Inhibitors of Cell Surface uPA Generation | hit rate 0.31% among 330,000 | Potency, µM (series often up to 38.3 µM), without a hit: at the highest dose activity change, negative = inhibition, actives largely listed as inhibitors | cell surface uPA generation assay, qHTS; active = well fitted inhibition curve with a large enough effect; inconclusive = small, poorly fitted or top-dose-only effect; inactive = no such curve, though single readings can be large or run the other way; tested in mouse RAW 264.7 cells; note: potency is the fitted concentration of half-maximal effect; % is set by controls: 0 for no effect and ±100 for the full control effect; nearly all actives have a fitted effect of over 55% in size
Six1-Eya2 inh: qHTS Assay for Inhibitors of the Six1/Eya2 Interaction | Homeobox protein SIX1 (Homo sapiens) + Protein phosphatase EYA2 (Homo sapiens), … | activity change, % (no concentration beside the values) | hit rate 0.56% among 360,000 | AlphaScreen GST-Six1/His-Eya2 binding, biochemical; active compounds read low; note: % is set by controls: 0 for no effect and ±100 for the full control effect
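Homogeneous AlphaScreen proximity assay pairing GST-Six1 with His-tagged Eya2 (added as 5X mix: 250 nM and 500 nM) in 50 mM Tris pH 8.0, 300 mM NaCl, 1 mM TCEP. Glutathione donor and nickel acceptor beads; 1 h, 37 °C, dark.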
MBNL1 CUG block: qHTS Assay for Inhibitors of MBNL1-poly(CUG) RNA binding; TR-FRET MBNL1-His/biotin-(CUG)12 binding, 665/545 ratio; Potency, µM (highest dose often 57.5 µM), for the others: at the top dose activity change, negative = inhibition, actives largely listed as inhibitors; hit rate 0.036% among 280,000; AID 2675, 2010; Muscleblind-like protein 1 (Homo sapiens), Q9NR56; active = well fitted inhibition curve with a large enough effect in the signal ratio, with a control signal flat, not every such curve was filed as active; inconclusive = small, poorly fitted or top-dose-only effect, or effect the other way, or a change in a side signal; inactive = no such curve, though single readings can be large or run the other way; the % refers to the signal ratio; note: potency is the fitted concentration of half-maximal effect; % is set by controls: 0 for no effect and ±100 for the full control effect
Target sequence (Q9NR56 whole entry, looked up): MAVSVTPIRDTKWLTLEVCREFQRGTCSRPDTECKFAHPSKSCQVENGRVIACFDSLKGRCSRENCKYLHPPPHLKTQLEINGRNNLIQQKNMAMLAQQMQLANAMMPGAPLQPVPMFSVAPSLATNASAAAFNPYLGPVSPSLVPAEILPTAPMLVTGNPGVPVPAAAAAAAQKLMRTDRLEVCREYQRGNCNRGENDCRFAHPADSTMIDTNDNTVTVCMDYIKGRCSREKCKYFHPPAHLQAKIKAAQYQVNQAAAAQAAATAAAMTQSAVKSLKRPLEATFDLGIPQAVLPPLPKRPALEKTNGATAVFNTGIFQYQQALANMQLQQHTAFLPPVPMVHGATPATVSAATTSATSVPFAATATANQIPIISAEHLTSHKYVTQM
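Compounds (final 92 nM to 58 uM) are added to His-tagged MBNL1 and biotin-(CUG)12, then terbium anti-His antibody and streptavidin-XL665 (5 nM final). After 60 min at room temperature, the 665/545 nm ratio is read.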
CtBP-E1A blk: qHTS Assay for Inhibitors of the CtBP/E1A Interaction; activity change, % (test concentration not listed); hit rate 0.49% among 340,000; CtBP / adenovirus E1A interaction (AlphaScreen); AID 651724, 2012; AlphaScreen GST-E1A/His-CtBP binding, 1536-well; active compounds read low; note: % is set by controls: 0 for no effect and ±100 for the full control effect
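Steps: dispense buffer (Tris pH 8.0, NaCl 300 mM, TCEP 1 mM, BSA, Tween 20); add 5X protein mix (GST-E1A, His-CtBP, 125 nM each); pin 23 nL compound; 2 h at 37 °C, dark; add 5X beads (50 ug/mL); 1 h; read.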
Mito fusion act: qHTS Assay for Small Molecule Inhibitors of Mitochondrial Division or Activators of Mitochondrial Fusion; S. cerevisiae fusion-defective mutant growth rescue, CellTiterGlo 48 h; AID 485298, 2010; Potency, µM (doses to about 46.1 µM), for inactives: top-dose growth rescue (activation), actives largely listed as activators; hit rate 0.23% among 320,000; active = well fitted activation curve with a large enough effect; inconclusive = small, poorly fitted or top-dose-only effect; inactive = no such curve, though single readings can be large or run the other way; note: potency is the fitted concentration of half-maximal effect; % of control where 0% means no effect; nearly all actives have a fitted effect of over 45% in size
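Temperature-sensitive fusion-defective S. cerevisiae (e.g. fzo1-1, mgm1-5) were grown with compound in YPEG medium (3% ethanol, 3% glycerol) for 48 hours at 37C. Growth rescue was measured as viability by CellTiterGlo luminescence after 10 minutes at ambient.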
Starred values were filed as active, the others as inactive; ? = inconclusive; nt = no result shown; ! = repeats disagree; [ ] = dose if it differs, or a comment. Compounds with a hit are over-represented: about 1.1% of the library has one in this group of screens. Cut-off read from the data, not from the text of the source, unless noted: active = activity change below about -65%; inconclusive = mostly about -30% to -63%; inactive = weaker than that.

SMILES | uPA generation | Six1-Eya2 inh | MBNL1 CUG block | CtBP-E1A blk | Mito fusion act
O=C(Nc1nc(-c2ccccc2)cs1)C1CCCCN1S(=O)(=O)c1ccccc1 (stereo not given) | ? | -5 | 5% | -4 | 19%
O=C(O)c1sccc1SCc1ccc(Cl)c(Cl)c1 | 0% | 0 | -10% | 6 | 4%
Cc1ccccc1NC(=O)c1nc2nccc(C)n2n1 | nt | nt | -3% | nt | -3%
O=C(O)c1ccc(CSc2nc3ccccc3c(=O)n2-c2ccccc2)cc1 | -12% | 1 | 2% | nt | 5%
O=C(N/N=C/c1ccccc1O)C(=O)N1CCCCCC1 | -10% | -79* | 4% | -88* | 3%
CC(C)(C)NC(=O)C(c1ccc(C#N)cc1)n1c(=O)c(-c2ccco2)nc2ccccc21 (stereo not given) | nt | -7 | nt | -4 | nt
C=CCN1C=C/C(=C\C=C(C#N)C#N)c2ccccc21 | -6% | ? | nt | -79* | 3%
O=[N+]([O-])c1ccc(O)c(/C=N/NC2=NS(=O)(=O)c3ccccc32)c1 | 4% | -70* | ? | -70* | -12%
NC(c1csc(Nc2ccccn2)n1)c1ccccc1Cl (stereo not given) | nt | -79* | nt | -91* | nt
COc1ccc(-c2csc(C3=C(O)CN(C(C)C)C3=N)n2)cc1OC | -13% | ? | 10% | -77* | 9%
O=C(CN1N=C(C(F)(F)F)CC1(O)c1ccc([N+](=O)[O-])cc1)c1ccccc1 (stereo not given) | 1% | -6 | ? | -8 | 16µM*
CCC(=O)NC(c1cccs1)c1cc(Br)c2cccnc2c1O (stereo not given) | nt | nt | nt | nt | 15%
COc1cc(OC)c(OC)cc1/C=N/NC(=O)c1ccc2nc[nH]c2c1 | 7% | -15 | nt | -23 | 5%
CC(=O)N/N=C/c1c(C)[nH]n(-c2ccccc2)c1=O | -1% | -73* | -3% | -68* | 2%
COc1cc(N=Nc2ccc3ccccc3c2)ccc1O | 3.2µM* | ? | 15% | ? | -28%
COc1ccc(C2CC(c3cccs3)=NN2C(=O)c2ccc(Br)o2)cc1 (stereo not given) | -4% | 1 | 0% | -9 | 18µM*
CCN(CC(=O)Nc1ccccc1C(F)(F)F)C(=O)C1CC(=O)N(Cc2ccccc2)C1 (stereo not given) | 0% | -86* | nt | -2 | 1%
CCOc1cc(/C=N/NC(=O)c2ccccc2-n2cccc2)ccc1O | 11µM* | ? | nt | nt | -1%
COc1ccc(C(=O)C(=O)N2CCN(C(=O)OCc3ccccc3)CC2)cc1 | nt | 1 | nt | 5 | nt
COc1cccc(/C=N/N2C(=O)CSC2=S)c1O | 0% | -90* | ? | -13 | 3%
Cn1c2cc(B(O)O)sc2c2cnn(Cc3ccc(F)cc3F)c(=O)c21 | nt | nt | nt | nt | 9%
Oc1ccccc1C=NNC(=S)NC1CC2C=CC1C2 (stereo not given) | nt | -77* | nt | ? | nt
O=C1CC2(CCCC2)C(=O)N1CN1CCN(S(=O)(=O)c2cc(F)ccc2F)CC1 | nt | 6 | nt | 3 | nt
C[C@]12CC[C@@H]3c4ccc(O)cc4C[C@@H](CCCCCCCCCS(=O)CCCC(F)(F)C(F)(F)F)[C@H]3[C@@H]1CC[C@@H]2O (stereo not given in full) | nt | nt | nt | nt | -4%
COc1cc2[nH]c(=S)nc(NCCCOC(C)C)c2cc1OC | 0% | -86* | 35% | -93* | 2%
CCC[C@H]1NC(=O)[C@H](C)N(C)C(=O)C(C)(C)C(=O)C(C)NC(=O)[C@H](Cc2ccc(OC)cc2)N(C)C(=O)[C@H](C(C)C)N(C)C(=O)CNC(=O)[C@H](CC(C)C)N(C)C(=O)CNC(=O)[C@H]([C@@H](C)CC)OC(=O)[C@H]1C (stereo not given in full) | -86% | 6 | nt | 1 | nt
COc1cc(/C=N/NC(=O)c2cc(C3CC3)[nH]n2)cc(OC)c1OC | 2% | -4 | ? | -19 | 7%
CC(C)NC(=O)c1ccc2c3n(nc2c1)-c1ccccc1CO3 | 0.79µM* | -5 | ? | nt | -17%
CCc1nc2ccc(C(=O)N3CCN(C(=O)c4ccco4)CC3)cn2c1N(CC)Cc1cccc(Br)c1 | nt | -7 | nt | -8 | nt

Screening data from PubChem BioAssay.
